The text below walks through data of PubChem BioAssay.

Several values for one entry are separate records, joined by “and”; a condition that tells them apart may be missing. Identical values can stand only once. Activity calls are given as the source filed them.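 Rule for the calls, unless noted: active = compounds lowering colon cancer cell viability after pretreatment blocking the GSK3B kinase; inactive = the rest.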

The nature of assay [1]: P. berghei load reduction in hepatocytes – cell-based, HepG2, luciferase luminescence, HepG2 viability, primary screen (AID 624349; in the data active = parasite load remaining mostly below about 12%, no sharp cut-off; inactive = mostly above about 10%;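 note: 100% = mean of DMSO negative control wells on the same plate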). The settings on record: P. berghei liver stage in HepG2, luciferase luminescence, concentration not given here; parasite load remaining: stronger effect = lower value; viability: measured here: HepG2 viability without parasites.
The nature of assay [2]: Wnt pathway potentiators raising nuclear beta-catenin – imaging, WNT3A-conditioned medium, mouse C2C12, NPC library, primary screen (AID 1117326; in the data active = nuclear beta-catenin stimulation mostly above about 4.2%, no sharp cut-off; inactive = mostly below about 10%). The settings on record: stronger effect = higher value.
Assay [3] can be described thus: stimulators of insulin release from INS-1E, primary screen, cell-based, 5 mM glucose, NPC library (AID 1117329;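 active = compound raises insulin release from rat beta cells at 5 mM glucose, no numeric limit stated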). The settings on record: rat INS-1E insulin secretion, at 10 µM, stronger effect = higher value.
A short description of assay [4]: growth inhibition of GSK3B-pretreated HCT116 cells – cell-based, CellTiter-Glo, 0.2 to 20 µM (AID 1117336). The settings on record: HCT116 viability after GSK3B inhibitor, at 20 µM, stronger effect = higher value. In general terms: In ATP-based viability assays light output follows the ATP content of the culture.
Assay [5] can be described thus: inhibition of endothelial tube formation, primary screen, imaging, VEGF stimulated, CD31 staining, tube area, NPC library (AID 1117340;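 active = compound that reduces growth-factor-driven endothelial tube area in a mixed cell culture, no cutoff stated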). The settings on record: VEGF-stimulated ADSC/ECFC co-culture, at 10 µM, stronger effect = higher value.
Assay [6] can be described thus: GLP1 release stimulators, primary, NCI-H716, NPC library (AID 1117341;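 active = compound raises GLP1 secretion from the human gut endocrine cells, with no numeric limit stated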). The settings on record: NCI-H716 cells, at 10 µM, stronger effect = higher value.
A short description of assay [7]: HCT116 colon cancer cell growth inhibition, primary screen, CellTiter-Glo luminescence, NPC library (AID 1117342;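 active = compounds that lower survival of HCT116 colon cancer cells in the luminescence readout, no numeric limit stated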). The settings on record: at 20 µM (top of the series).
A short description of assay [8]: reduced SW480 viability measured with CellTiter-Glo, NPC library, primary (AID 1117343;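 active = compounds that lower viability of the colon cancer cells in the luminescence readout, with no numeric limit stated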). The settings on record: CellTiter-Glo luminescence; at 20 µM (top of the series).
A short description of assay [9]: NPC library primary testing for decreased DLD-1 cell viability via CellTiter-Glo (AID 1117346;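 active = compounds that lower survival of DLD-1 colon cancer cells in the luminescence readout, no cutoff given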). The settings on record: DLD-1 viability, CellTiter-Glo luminescence; at 20 µM (top of the series).
A short description of assay [10]: viability loss with induced miR-34 in A549 – imaging, A549 dox-inducible miR-34, nuclei and caspase counts, primary screen (AID 1347080;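 active = compounds whose cell count with miR-34 switched on is under 0.7 times the count with it off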). The settings on record: A549 miR-34 inducible, Hoechst nuclei count, 48 h.
Assay [11] in a line: galactose survival enhancers in mitochondrial complex I cybrids – cell-based, galactose medium, ATP luminescence, primary screen (AID 1645843;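 active = z-score of at least 1.8 in each of two replicates, scored against plate mean and spread of sample wells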;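 note: positive z means more ATP and so rescue of galactose-driven cybrid death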). The settings on record: complex I mutant cybrid cells, 72 h, stronger effect = higher value.
Assay [12] can be described thus: EMT-state selective cytotoxicity in co-culture – imaging, PC-3E GFP, TEM4-18 mCherry, primary screen (AID 1345086;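 active = compounds killing one labelled cell type while sparing the other, by normalised counts and ratio limits, not self-fluorescent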;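 for all read-outs here: cells exposed to compound for 72 h before imaging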;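 for red/green cell ratio (normalised): normalised mesenchymal count divided by normalised epithelial count so high means epithelial killing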). The settings on record: PC-3E GFP / TEM4-18 mCherry co-culture, imaging cell counts, at 1 µM; for red/green cell ratio (normalised): actives lie on both sides.
Assay [13] in a line: MELAS cybrid and Rieske KO viability enhancers – cell-based, MELAS cybrids, Rieske KO mouse fibroblasts, CellTiter-Glo, primary screen (AID 1508586;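 active = mean z-score across replicates of 1.96 or higher in either the MELAS or the Rieske mutant cell line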;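 note: z relative to plate mean and SD of compound and empty wells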). The settings on record: low glucose.
Where [14] appears, read: measured here: relative caspase fold change +Dox/-Dox.
Setting [15] is: measured here: total cells with miR-34 induction, stronger effect = lower value.
Where [16] appears, read: measured here: total cells without miR-34 induction.
[17] abbreviates: measured here: epithelial PC-3E GFP cell survival.
Where [18] appears, read: measured here: mesenchymal TEM4-18 mCherry cell survival.

Usually viability stands for a read-out of living cells in per cent, often relative to untreated cells. Take `CCN(CC)CCOC(=O)C(O)(c1ccccc1)c1ccccc1`: the parasite load remaining in assay [1] was 103% (inactive). The viability in assay [1] is 95.8%. Moreover, the nuclear beta-catenin stimulation in assay [2] (at 10 µM) was -0.3% (inactive); in assay [2] (stimulation, at 2 µM), -1.2%. Further, the insulin secretion stimulation in [3] is 4% (inactive). For the same compound, the viability decrease in assay [4] is -5.8% (inactive). In addition, in assay [5], the tube area decrease is -5.7% (inactive). Also, in assay [6], the GLP1 secretion stimulation is 1% (inactive). Further, in assay [7], the inhibition of viability is 1.8% (inactive). Besides, the viability decrease (inhibition) in assay [8] is -15.1% (inactive); in assay [9], 2.6% (inactive). Besides, the values for the fold change in assay [10] (stronger effect = lower value) and in assay [10] (setting [14]) were 1.01 (inactive) and 1.6, respectively. The cell count in assay [10] (setting [15]) worked out at 10200; in assay [10] (setting [16]), 10100. Moreover, the z-score in [11] was 0.79 (inactive).

For the compound `O=C1C2CC=CCC2C(=O)N1SC(Cl)(Cl)Cl` (stereo unspecified), the nuclear beta-catenin stimulation in [2] (at 10 µM) is 14.9% (active); in assay [2] (stimulation, at 2 µM), 44.5%. In assay [3], the insulin secretion stimulation was 0.6% (inactive). For the same compound, the viability decrease in assay [4] is 98.9% (active). In addition, the tube area decrease in assay [5] is 108% (active). In addition, the GLP1 secretion stimulation in [6] was 0.3% (inactive). Besides, the inhibition of viability in assay [7] was 99.3% (active). In addition, the viability decrease (inhibition) in assay [8] and in assay [9] was 102% (active) each time. Moreover, the red/green cell ratio (normalised) in assay [12] (counts scaled to control wells, 1 = unselective) was 1.09 (inactive). Also, the normalised cell number in [12] (setting [17]) was found to be 1.03; in assay [12] (setting [18]), 1.13.

As for `CC[C@]1(O)CC[C@H]2[C@@H]3CCC4=CCCC[C@@H]4[C@H]3CC[C@@]21C`, in [1], the parasite load remaining was 95.1% (inactive). For the same compound, the viability in assay [1] was found to be 75.2%. For the same compound, the nuclear beta-catenin stimulation in assay [2] (at 10 µM) was 8.1% (inactive); in [2] (stimulation, at 2 µM), 0.5%. The insulin secretion stimulation in [3] is 1.8% (inactive). In assay [4], the viability decrease is 70.7% (active). Moreover, the tube area decrease in assay [5] was 66.4% (active). For the same compound, the GLP1 secretion stimulation in assay [6] is 2.3% (inactive). For the same compound, the inhibition of viability in assay [7] was 64.1% (active). Further, the viability decrease (inhibition) in [8] was 97.8% (active); in [9], 73% (active).

Regarding `O=C(N/N=C/c1ccc([N+](=O)[O-])o1)c1cc([N+](=O)[O-])cc([N+](=O)[O-])c1O`, the nuclear beta-catenin stimulation in assay [2] (at 10 µM) is 0.7% (inactive); in [2] (stimulation, at 2 µM), 1.8%. In addition, the insulin secretion stimulation in assay [3] is 1.3% (inactive). The viability decrease in [4] is 79.6% (active). The tube area decrease in assay [5] was -13.6% (inactive). In addition, the GLP1 secretion stimulation in assay [6] was 1% (inactive). Also, the inhibition of viability in assay [7] was 29.8% (inactive). Also, the viability decrease (inhibition) in assay [8] is 25.2% (inactive); in assay [9] it was 4.8% (inactive). For the same compound, in assay [12], the red/green cell ratio (normalised) is 1.05 (inactive). For the same compound, the normalised cell number was determined as 1.03 in assay [12] (setting [17]) and 1.08 in assay [12] (setting [18]). The fold change was 0.946 (inactive) in [10] (stronger effect = lower value) and 1.02 in assay [10] (setting [14]). Besides, the figures for the cell count in assay [10] (setting [15]) and in assay [10] (setting [16]) were 8410 and 8890, respectively.

Consider `O=C(O)C(Cl)Cl`, for which, in assay [1], the parasite load remaining was 106% (inactive). In [1], the viability is 113%. Besides, the nuclear beta-catenin stimulation in assay [2] (at 10 µM) is 1.9% (inactive); in assay [2] (stimulation, at 2 µM) it was 0%. Besides, the insulin secretion stimulation in [3] is -1.6% (inactive). Further, the viability decrease in assay [4] is -4.8% (inactive). For the same compound, the tube area decrease in assay [5] is -7.2% (inactive). In addition, in [6], the GLP1 secretion stimulation is -2% (inactive). For the same compound, in assay [7], the inhibition of viability is -9.3% (inactive). Besides, the viability decrease (inhibition) in [8] is 38.4% (inactive); in [9], 8.5% (inactive). In addition, the fold change was 1.04 (inactive) in assay [10] (stronger effect = lower value); 0.958 (inactive) in assay [10] (stronger effect = lower value, cell number ratio, induced over uninduced); 1.82 and 1.65 in assay [10] (setting [14]). In addition, the cell count was 10400 and 8960 in [10] (setting [15]); 10100 and 9360 in assay [10] (setting [16]). In addition, in [11], the z-score is 0.605 (inactive) and 0.045 (inactive).

For `CCOC(=O)c1cncn1C(C)c1ccccc1` (stereo unspecified), the parasite load remaining in assay [1] was 51% (inactive) and 69.2% (inactive). Besides, the viability in assay [1] is 95.5% and 111%. The nuclear beta-catenin stimulation in assay [2] (at 10 µM) is 1.8% (inactive); in assay [2] (stimulation, at 2 µM), 3.6%. The insulin secretion stimulation in assay [3] is -0.5% (inactive). In assay [4], the viability decrease is -7.2% (inactive). The tube area decrease in assay [5] is 11% (inactive). Further, in [6], the GLP1 secretion stimulation is -1.9% (inactive). In assay [7], the inhibition of viability was -15.8% (inactive). Further, the viability decrease (inhibition) was 22.4% (inactive) in [8] and -22.4% (inactive) in assay [9]. The z-score in assay [13] (MELAS cybrid survival, CellTiter-Glo 48 h, stronger effect = higher value) is -0.441 (inactive); in assay [13] (Rieske KO mouse fibroblast survival, CellTiter-Glo 72 h), 0.585; in assay [11], 0.035 (inactive) and 0.295 (inactive).
